We go through 40 compounds from PubChem BioAssay (NCATS).

Where “and” joins values, the source holds several entries; their conditions need not be identical. Equal values may be shown once. Results filed as inconclusive are left out. Entries that show only a call come without a potency. Calls of active or inactive are those of the source. The call rests on the fitted dose curve; in most records, active means well fitted inhibition curve with a large enough effect; inconclusive means small, poorly fitted or top-dose-only effect; inactive means flat fitted curve, though single readings scatter.
Potency means the concentration at half of the fitted maximal effect.

This experiment concerns astro (control astrocytes). Description: Drug repurposing screens with cells derived from glioblastoma tumor samples (AID 1345199). Further: nearly all actives have a fitted effect of over 40% in size. The settings on record: viability, ATP luminescence, 48 h; series mostly up to 45.9 µM. Here is the method:
CD133+ cells were isolated from GBM patient biopsies and cultured as neurospheres. Neurospheres from four patients were used to screen the NCATS pharmaceutical collection (NPC) library of approved drugs and bioactive compounds. […] The neurospheres were incubated with drugs for 48 hours in 1536-well format, then assayed with an ATP content cell viability assay. […] These hits were cherry picked to confirm activity in the four original GBM lines screened plus three other slower growing GMB lines (unable to yield enough cells for a full primary screen). Variable activities of the confirmed primary hits in the different GBM patient lines were observed. The patient line 206 responded to the greatest number of compounds and line 923 responded to the least amount of active compounds.
As to `Cc1cnc(C(=O)O)c[n+]1[O-]`, the Potency result is “inactive”.

Consider `COc1cc2ncnc(Nc3ccc(F)c(Cl)c3)c2cc1OCCCN1CCOCC1`, for which the Potency was 20 µM (active).

Turning to `CC(C)OC(=O)C(C)(C)Oc1ccc(C(=O)c2ccc(Cl)cc2)cc1`, the Potency entry was “inactive”.

With `CC(C)NCC(O)COc1cccc2[nH]ccc12` (stereo not given), the Potency entry is “inactive”.

For `OC[C@@H](O)[C@H](O)[C@H](O)[C@@H](O)CO`, the Potency result is “inactive”.

Consider `Clc1ccc(Cn2c(CN3CCCC3)nc3ccccc32)cc1`, for which the Potency entry was “inactive”.

In the case of `CC/C(=C(\c1ccccc1)c1ccc(OCCN(C)C)cc1)c1ccccc1`, the Potency is 25.1 µM (active).

Consider `CCN(CC)CCOC(=O)c1ccc(N)cc1`, for which the Potency result was “inactive”.

As to `COc1ccccc1N1CCN(CCCNc2cc(=O)n(C)c(=O)n2C)CC1`, the Potency entry is “inactive”.

Turning to `CN1[C@@H]2CCC[C@@H]1CC(NC(=O)c1nn(C)c3ccccc13)C2` (stereo not given in full), the Potency result was “inactive”.

On to `O=c1[nH]cnc2c1ncn2[C@H]1CC[C@@H](CO)O1`, for which the Potency entry is “inactive”.

Take `NC[C@@H]1O[C@@H](O[C@H]2[C@@H](O)[C@H](O[C@@H]3[C@@H](O)[C@@H](N)C[C@H](N)[C@H]3O[C@H]3O[C@H](CN)[C@@H](O)[C@@H](O)[C@H]3N)O[C@H]2CO)[C@H](N)[C@@H](O)[C@@H]1O`: the Potency result is “inactive”.

`CCN(CC)CCNC(=O)c1ccc(N)cc1`: the Potency entry is “inactive”.

In the case of `NCCS`, the Potency result is “inactive”.

Turning to `O=C(CCCCCCC(=O)Nc1ccccc1)NO`, the Potency was 10 µM (active) and 8.91 µM (active).

As for `CC(=O)O[C@]1(C(C)=O)CC[C@H]2[C@@H]3C=C(Cl)C4=CC(=O)[C@@H]5C[C@@H]5[C@]4(C)[C@H]3CC[C@@]21C`, the Potency entry is “inactive”.

As for `CC1=C(/C=C/C(C)=C/C=C/C(C)=C/C(=O)Nc2ccc(O)cc2)C(C)(C)CCC1`, the Potency was 11.2 µM (active).

`COC(=O)[C@@H]1[C@H]2C[C@H]3c4[nH]c5ccccc5c4CCN3C[C@@H]2CC[C@@H]1O`: the Potency result is “inactive”.

With `CC1(C)O[C@H]2C[C@@H]3[C@H]4CCC5=CC(=O)C=C[C@]5(C)[C@@]4(F)[C@@H](O)C[C@]3(C)[C@]2(C(=O)CO)O1`, the Potency entry was “inactive”.

`NC(N)=Nc1nc(CSCC/C(N)=N/S(N)(=O)=O)cs1`: the Potency entry is “inactive”.

Take `O=C(O)Cc1cccc2ccccc12`: the Potency result is “inactive”.

Consider `C[N+](C)(C)CCCCCC[N+](C)(C)C`, for which the Potency entry was “inactive”.

With `O=C1NCC2(CCN(CCc3ccccc3)CC2)O1`, the Potency entry is “inactive”.

As for `CCOC(=O)O[C@]1(C(=O)OCCl)CC[C@@H]2[C@H]3CCC4=CC(=O)C=C[C@]4(C)[C@@H]3[C@@H](O)C[C@@]21C`, the Potency result is “inactive”.

On to `Cc1cccc(C)c1OCC(C)N` (stereo not given), for which the Potency result is “inactive”.

Consider `CCN1CCC[C@H]1CNC(=O)c1cc(S(N)(=O)=O)ccc1OC`, for which the Potency result is “inactive”.

In the case of `CCCCC1C(=O)N(c2ccccc2)N(c2ccccc2)C1=O`, the Potency result is “inactive”.

Consider `CCn1cc(C(=O)O)c(=O)c2ccc(C)nc21`, for which the Potency entry is “inactive”.

For the compound `CC(=O)N[C@@H](CS)C(=O)O`, the Potency result was “inactive”.

`CN(C)CCC(c1ccccc1)c1ccccn1` (stereo not given): the Potency result was “inactive”.

Regarding `CC(=O)c1ccc(S(=O)(=O)NC(=O)NC2CCCCC2)cc1`, the Potency entry was “inactive”.

Take `Cc1nnc(C(C)C)n1C1C[C@H]2CC[C@@H](C1)N2CC[C@H](NC(=O)C1CCC(F)(F)CC1)c1ccccc1` (stereo not given in full): the Potency result was “inactive”.

`O=C(O)CCc1nc(-c2ccccc2)c(-c2ccccc2)o1`: the Potency entry was “inactive”.

As for `O=C1NC(=O)C(c2ccccc2)(c2ccccc2)N1`, the Potency result is “inactive”.

Turning to `CCCNC(=O)NS(=O)(=O)c1ccc(Cl)cc1`, the Potency result was “inactive”.

With `C[N+]1(C)[C@@H]2CC(OC(=O)[C@H](CO)c3ccccc3)C[C@H]1[C@H]1O[C@@H]12` (stereo not given in full), the Potency entry is “inactive”.

Take `N#C[C@H]1C[C@H]2C[C@@H]2N1C(=O)[C@@H](N)C12CC3CC(CC(O)(C3)C1)C2`: the Potency result is “inactive”.

For `CC(=O)CCCCn1c(=O)c2c(ncn2C)n(C)c1=O`, the Potency entry was “inactive”.

`CC(C(=O)O)c1ccc(-c2ccccc2)c(F)c1` (stereo not given): the Potency entry is “inactive”.

Consider `CN(C)c1cc(NC(=O)CNC(C)(C)C)c(O)c2c1C[C@@H]1C[C@H]3[C@H](N(C)C)C(=O)C(C(N)=O)=C(O)[C@@]3(O)C(=O)C1=C2O`, for which the Potency result was “inactive”.
